Results from PubChem BioAssay (NCI).
About 83,000 compounds went through this panel and 20% of them were active in at least one assay; those are over-represented in the sample as a whole.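 Cell lines were cultured in 96-well plates, exposed to a single compound concentration, and assessed for percent growth 48 hours later.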 Unmarked numbers belong to inactive results. The source made the active and inactive calls. Rule for the calls: active = growth percent below 10; inactive = the rest.

What was measured:
Test in all cases: NCI-60 one-dose screen, 48 h (100 = growth as untreated, 0 = no growth, -100 = all killed)
Details in all cases: 10 µM unless noted
SK-MEL-2 melanoma = test system: SK-MEL-2 melanoma
EKVX NSCLC = test system: EKVX NSCLC
SN12C renal = test system: SN12C renal
UO-31 renal = test system: UO-31 renal
TK-10 renal = test system: TK-10 renal
ACHN renal = test system: ACHN renal
A498 renal = test system: A498 renal
CCRF-CEM leukemia = test system: CCRF-CEM leukemia
MOLT-4 leukemia = test system: MOLT-4 leukemia
SR leukemia = test system: SR leukemia

Compound	growth (SK-MEL-2 melanoma)	growth (EKVX NSCLC)	growth (SN12C renal)	growth (UO-31 renal)	growth (TK-10 renal)	growth (ACHN renal)	growth (A498 renal)	growth (CCRF-CEM leukemia)	growth (MOLT-4 leukemia)	growth (SR leukemia)
COc1cc(C(=O)Nc2cc(OC)c3ccn(C)c3c2)cc2c1C[C@]1(C)CC[C@@H](O)C(C)(C)[C@H]1O2	-7.94% (active)	33.5%	46.8%	-5.02% (active)	36.9%	18%	-23.1% (active)	5.35% (active)	-8.72% (active)	11.5%
CCOC(=O)c1c(C)nc2c(c1N)/C(=C/c1ccc[nH]1)C(=O)N2Cc1ccc(C(F)(F)F)cc1	75.5%	53.7%	49.4%	35.4%	49.3%	26.1%	57.5%	75%	78.4%	62.5%
COC(=O)CCc1n(Cc2ccc3ccccc3c2)c2ccccc2[n+]1Cc1ccc2ccccc2c1	-56.2% (active)	42.1%	7.8% (active)	78.9%	-5.81% (active)	86.8%	8.46% (active)	9.86% (active)	3.6% (active)	-47.7% (active)
C=C(C)[C@@H]1CC[C@]2(C(=O)OCCCC[P+](c3ccccc3)(c3ccccc3)c3ccccc3)CC[C@]3(C)[C@H](CC[C@@H]4[C@@]5(C)CC[C@H](OC(=O)C(Cl)Cl)C(C)(C)[C@@H]5CC[C@]43C)[C@@H]12	-67.5% (active)	-13.3% (active)	-62.2% (active)	-51% (active)	-36.2% (active)	-39.6% (active)	-58.9% (active)	0.798% (active)	-45% (active)	-34% (active)
O=c1c2ccccc2n(CC(O)CN2CCCC2)c2c(Br)cccc12 (stereo not given)	112%	99.1%	109%	89.1%	106%	108%	71.8%	82.3%	104%	77%
C1=CC2=CC=C3C=CC=C4C(c5nc6c7ccccc7c7ccccc7c6[nH]5)=CC(=C1)C2C34 (stereo not given)	123%	93.5%	94.6%	62.8%	127%	89.6%	63.7%	89.7%	73.3%	76.3%
COc1cc(C2=N/C(=C\c3cc4ccccc4nc3Oc3ccccc3)C(=O)N2C(=N)N)cc(OC)c1OC	84.7%	72.1%	43.1%	55.3%	80.6%	61.9%	69%	87.3%	85.1%	63.8%
CC1=C/C(=N\N=C2/C=C(C)CC(C)(C)C2)CC(C)(C)C1	107%	108%	108%	83.7%	95.2%	110%	94.4%	97.9%	96.3%	97.3%
C=C1C(=O)O[C@H]2[C@H]1CC/C(COC(=O)CCCCCCCC(=O)OC/C1=C/CC[C@@]3(C)O[C@H]3[C@H]3OC(=O)C(=C)[C@@H]3CC1)=C\CC[C@@]1(C)O[C@@H]21	59.9%	18.5%	4.85% (active)	-22.1% (active)	3.41% (active)	-24.8% (active)	109%	5.92% (active)	2.39% (active)	0.728% (active)
c1ccc(-c2cn3ccnc3c(-c3ccc4c(c3)ncn4C3CCCCC3)n2)cc1	106%	97.5%	95.2%	79.1%	106%	104%	106%	88.3%	60.3%	55.4%
O=c1[nH]nc(-c2ccccc2)c2sc(NC(=S)Nc3ccc(Cl)cc3)nc12	85.5%	83%	103%	84.4%	96.5%	102%	86%	99.2%	79.6%	91.7%
CCN1CCN(Cc2ccc(NC(=O)c3cccc(C#Cc4cccc5[nH]nc(N)c45)c3)cc2C(F)(F)F)CC1	-70.1% (active)	-46.4% (active)	-35.4% (active)	-92.3% (active)	-94.4% (active)	-81.1% (active)	-63.5% (active)	-16.2% (active)	-31.2% (active)	-49.2% (active)
O=C1NC(c2ccc(F)cc2)N=C2C(c3ccccc3)=NOC12 (stereo not given)	108%	99.8%	104%	97.4%	106%	107%	104%	102%	116%	112%
COC(=O)/C=C1\SC(=Nc2ccc(C(F)(F)F)cc2)N(CCc2c[nH]c3ccccc23)C1=O	-54.1% (active)	-6.54% (active)	-65.1% (active)	-100% (active)	-33.7% (active)	-100% (active)	-48.5% (active)	3.88% (active)	-11.4% (active)	-13.7% (active)
CCOC(=O)c1c(C)nc2c(c1N)/C(=C/c1ccccn1)C(=O)N2Cc1ccccc1	-26.1% (active)	24.8%	8.15% (active)	-65.6% (active)	2.08% (active)	0.89% (active)	54.6%	2.47% (active)	-12.8% (active)	-11.8% (active)
COc1ccc(-n2cc(COc3ccc4c5ccnc(C)c5n(CC(C)C)c4c3)nn2)cc1	87.7%	69%	77%	71%	70.5%	64.6%	53.6%	72.9%	24.4%	22.6%
CN(C)C1=NCCN1	81.5%	103%	104%	96.2%	93.6%	111%	107%	90.2%	92.6%	108%
CC1CCN(CCCCCOc2ccc3oc4cc(Cl)ccc4c(=O)c3c2)CC1	88%	83.8%	63.5%	67.7%	78%	83.1%	85.2%	65.5%	29.7%	16.5%
CC(C)CSc1nc(Nc2ccccc2)c(C#N)c(-c2ccc(F)cc2)n1	78.8%	23.2%	-26% (active)	-3.98% (active)	-22.9% (active)	-43.2% (active)	-0.717% (active)	31.1%	65.5%	-11.1% (active)
FC(F)(F)c1ccc2c(Nc3cccc(C4CC(c5ccccc5)=NN4c4ccc(Cl)cc4)c3)ccnc2c1 (stereo not given)	87.2%	82.6%	37.7%	35.9%	82.3%	73.3%	66.3%	3.45% (active)	4.86% (active)	-10.9% (active)
O=C1Nc2ccccc2C12C=C(c1ccccc1)Nc1c2c(-c2ccccc2)nn1-c1ccccc1 (stereo not given)	80.1%	53.2%	76.5%	62.9%	87.8%	60.4%	75.6%	25.9%	16.4%	38%
CC(C)C1=C[C@@]23CC[C@H]4[C@](C)(COCCC#N)CCC[C@]4(C)[C@H]2C[C@@H]1[C@@H]1[C@H]3[C@@H](OCCC#N)CC[C@@H]1OCCC#N	24.5%	17.6%	32.9%	24.8%	37.7%	25%	67.7%	34.3%	5.36% (active)	15%
O=C(CSC(=S)N1CCCCC1)Nc1ccccc1	92.1%	106%	106%	86.5%	85.8%	98.8%	99.5%	89.9%	86.5%	87.1%
C=C(C)[C@@H]1CC[C@]2(C(=O)O)CC[C@]3(C)[C@H](CC[C@@H]4[C@@]5(C)C[C@@H](CC#Cc6ccc(Cl)cc6)C(=O)C(C)(C)[C@@H]5CC[C@]43C)[C@@H]12	-18.9% (active)	40%	27.8%	60.5%	59.7%	48.2%	-15.1% (active)	27.9%	26.7%	49.9%
N#CC(C#N)=C1NC(c2ccccc2)=C(c2ccccc2)C(c2ccccc2Cl)=C1C#N	94.8%	97.6%	111%	96.8%	80.7%	110%	113%	96.2%	81.5%	109%
O=C1Nc2ccc(Cl)cc2/C1=N/c1nc(-c2ccc(Cl)cc2)cs1	-2.56% (active)	25.6%	17.3%	24.6%	-15.5% (active)	11.9%	-2.57% (active)	8.26% (active)	2.22% (active)	3.05% (active)
